Screening data as filed in PubChem BioAssay.
The list is not random: actives were taken first. Their share in the collection is about 0.58%.
CatB mixtures – human cathepsin B inhibition by mixtures; Purified cathepsin B, AMC dipeptide fluorescence, compound mixtures; hit rate 0.06% among 62,000; P07858; inhibition, %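 (ten-compound pools at 5 µM per compound and 50 µM total)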; in the data active = inhibition above about 22%, passing the limit was not always enough;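 also: 0% = enzyme without compound and 100% = no enzyme blank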
Cathepsin G inh – blocks human cathepsin G enzyme activity; purified enzyme, AMC-tetrapeptide fluorescence, pooled mixtures; inhibition, % at 5 µM (by protocol); hit rate 0.2% among 62,000;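 active = inhibition above 20% in each of the two mixture wells holding the compound; inactive = inhibition of 20% or less in either well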;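 also: 0% = enzyme control without mixture and 100% = blank lacking enzyme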
Target sequence (P08311 21-244 limits assumed): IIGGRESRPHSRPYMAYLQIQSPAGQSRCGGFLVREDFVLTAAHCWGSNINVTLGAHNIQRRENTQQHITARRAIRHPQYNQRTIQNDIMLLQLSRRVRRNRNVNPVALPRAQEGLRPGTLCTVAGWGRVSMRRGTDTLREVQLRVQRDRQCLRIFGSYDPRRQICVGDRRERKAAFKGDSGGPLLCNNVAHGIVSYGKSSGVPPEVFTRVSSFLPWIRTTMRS
CatS inh – blocks human cathepsin S protease activity; hit rate 0.06% among 62,000; P25774; inhibition, %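 (tested at 5 µM per compound within 10-compound mixtures)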; recombinant cathepsin S, AMC dipeptide fluorescence, pooled mixtures; AID 501; in the data active = inhibition above about 32%, passing the limit was not always enough;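 also: 0% = enzyme without compound and 100% = blank without enzyme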
C1s inh – human complement C1s inhibition; P09871; purified C1s, fluorogenic AMC substrate, pooled mixtures; mean inhibition % of two 10-compound mixtures (hits give high values), % at 5 µM (by protocol); hit rate 0.16% among 62,000; AID 538;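 active = inhibition above 20% in each of the two 10-compound mixture wells holding the compound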;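 also: 0% = enzyme wells lacking compound mixture and 100% = no-enzyme blank wells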
CatB inh – blocks human cathepsin B protease activity; AID 453; P07858; purified cathepsin B, fluorogenic substrate, fluorescence; inhibition, %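 (tested at 10 µM)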; hit rate 0.1% among 63,000; in the data active = inhibition above about 21%;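 also: 0% = enzyme with no compound and 100% = no enzyme blank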
CatL inh – inhibitors of human cathepsin L | P07711 | inhibition, %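 (tested at 10 µM)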 | purified cathepsin L, fluorogenic substrate, fluorescence | hit rate 0.17% among 58,000; in the data active = inhibition above about 45%;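 also: 0% = enzyme with no compound and 100% = no enzyme blank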
* = called active by the depositor; . = no result shown.

SMILES	CatB mixtures	Cathepsin G inh	CatS inh	C1s inh	CatB inh	CatL inh
CSc1nnc(N(CCC#N)CCC#N)s1	.	.	.	.	2	6
COc1ccc(S(=O)(=O)n2nc(OC(=O)c3ccco3)cc2N)cc1	67*	19	16	30*	78*	14
O=C(COC(=O)c1cnccn1)c1ccc(OC(=O)c2ccccc2)cc1	4	9	2	26*	-3	6
N#Cc1nc(N2CCCCC2)nc(N2CCOCC2)n1	7	14	58*	-40	13	58*
O=C(NC(Cc1ccccc1)c1nc2ccccc2[nH]1)C1CC(=O)N(c2ccc3c(c2)OCCO3)C1 (stereo not given)	3	6	-4	1	7	16
Cn1c(C(=O)NCCN2CCOCC2)cc2c(=O)n(C)c3ccccc3c21	2	-1	81*	-2	-3	.
COc1ccc(Cl)cc1NC(=O)CCN1CCN(c2ccccc2C)CC1	9	11	14	67*	1	3
CCCCCn1c(=NC(C)=O)c(C#N)cc2c(=O)n3cccc(C)c3nc21	-2	-5	-3	-44	-3	-309
